Assay outcomes (PubChem BioAssay)
MCL1-BIM inh: MCL1-BIM-BH3 interaction inhibition (human) | Q07820 | GST-MCL1 / FITC-Bim-BH3 fluorescence polarization | inhibition, % at 10.9 µM | 320,000 compounds, 0.68% hits;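 active = inhibition above the mean inhibition of all tested compounds plus 3 SD, set per campaign, cut at about 40% in these data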;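 note: 0% = DMSO wells and 100% = unlabeled Bim-BH3 peptide control; higher means more loss of mP so more displacement of Bim peptide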
IDE cell inh: inhibitors of human insulin-degrading enzyme in cells; AID 434962; HEK cells, FAbetaB cleavage, fluorescence polarization; inhibition, % at 5.59 µM; 320,000 compounds, 0.41% hits;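 active = percent inhibition above the average of all tested compounds plus 3 SD, set per screening campaign, cut at about 16% in these data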;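 note: IDE supplied by intact live HEK cells; FP after avidin binding of uncleaved biotin substrate so inhibition keeps polarization high; 0% = DMSO wells and 100% = 60 µM reference IDE inhibitor Ii1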
IDE act: boosts human insulin-degrading enzyme activity in HEK cells; P14735; 340,000 compounds, 0.073% hits; activation, % at 5.96 µM; FAbeta-B cleavage, fluorescence polarization; 0% vehicle, 100% cell-free pure enzyme wells; AID 493087;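 active = activation above the mean of all tested compounds plus 3 SD, set per screening campaign, cut at about 17% in these data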
MEX-5 binding: C. elegans MEX-5 TCR-2 RNA binding activity | MEX-5/FITC-TCR2 RNA binding, fluorescence polarization; active compounds read low | activity score (negative = inhibition of binding), % at 10 µM | 300,000 compounds, 0.38% hits | AID 1832;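 active = inhibition past about -25% in most replicates, and total fluorescence under double the plate's negative control median, limit read from the data; inconclusive = replicates evenly split on the limit, or fluorescence at least double controls; inactive = too little inhibition in most replicates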;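 note: 0% = DMSO and -100% = 5 µM competing unlabeled TCR2 RNA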
Target sequence (Q9XUB2 whole entry, looked up): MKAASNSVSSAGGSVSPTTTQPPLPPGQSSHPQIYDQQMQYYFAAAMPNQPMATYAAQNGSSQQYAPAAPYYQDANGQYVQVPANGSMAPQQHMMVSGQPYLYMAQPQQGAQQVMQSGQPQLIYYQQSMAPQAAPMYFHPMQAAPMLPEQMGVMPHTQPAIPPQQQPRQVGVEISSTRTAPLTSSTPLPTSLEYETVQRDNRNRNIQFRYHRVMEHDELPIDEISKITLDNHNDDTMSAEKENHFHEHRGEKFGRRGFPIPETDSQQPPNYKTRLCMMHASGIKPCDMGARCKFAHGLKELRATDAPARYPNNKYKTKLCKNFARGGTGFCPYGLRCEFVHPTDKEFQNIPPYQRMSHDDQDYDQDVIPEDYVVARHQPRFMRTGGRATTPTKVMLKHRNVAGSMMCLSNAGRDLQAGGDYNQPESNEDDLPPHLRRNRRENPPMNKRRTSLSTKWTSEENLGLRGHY
Bcl-xL primary: inhibitors of human Bcl-xL; GST-Bcl-xL / FITC-Bim BH3 peptide fluorescence polarization; Q07817; 320,000 compounds, 0.7% hits; inhibition, % at 10.9 µM; AID 2129;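 active = inhibition above the mean of all tested compounds plus 3 SD, cutoff set per campaign, cut at about 30% in these data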;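 note: 0% = DMSO wells and 100% = unlabeled Bim-BH3 peptide competitor; inhibitors lower millipolarization by displacing the labeled peptide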
Target sequence (Q07817 whole entry, looked up): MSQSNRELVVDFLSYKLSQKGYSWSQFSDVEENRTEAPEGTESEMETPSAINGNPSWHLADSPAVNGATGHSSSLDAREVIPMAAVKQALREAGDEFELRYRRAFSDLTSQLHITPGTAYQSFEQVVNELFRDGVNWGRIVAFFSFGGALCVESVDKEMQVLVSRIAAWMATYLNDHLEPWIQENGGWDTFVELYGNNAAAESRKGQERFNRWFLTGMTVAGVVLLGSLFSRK
GLD-1 RNA inh: GLD-1-TGE RNA interaction inhibition (C. elegans); Q17339; purified GLD-1 + fluorescein TGE RNA, fluorescence polarization; inhibition, % at 5.96 µM; 320,000 compounds, 0.44% hits; AID 2280;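 active = percent inhibition above a per-plate cutoff, the plate mean of test compounds plus 3 SD, cut at about 30% in these data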;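 note: 0% = DMSO wells with GLD-1 and probe and 100% = wells lacking GLD-1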
IDE cell inh cf: cellular human IDE inhibition, confirmation; HEK cells, FAbetaB cleavage, fluorescence polarization; inhibition, % at 5.59 µM; AID 435028; 1,200 compounds, 51% hits; shares compounds with IDE cell inh;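 active = mean inhibition across triplicate wells above the cutoff set by the earlier primary insulin-degrading enzyme screen, cut at about 16% in these data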;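 note: 0% = DMSO wells and 100% = 60 µM reference IDE inhibitor Ii1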
HEK293 tox: counter-screen for IDE inhibitors: cytotoxicity in HEK cells. shares compounds with IDE cell inh. HEK293 cytotoxicity, ATP luminescence. inhibition, % at 5.59 µM. 1,200 compounds, 28% hits. AID 449730; in the data active = inhibition above about 22%;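 note: 0% = vehicle wells and 100% = reference cytotoxic drug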
FP fluor counter: counter-screen for IDE inhibitors: fluorescent artifacts | shares compounds with IDE cell inh | IC50, µM | AID 588718 | 30 tested, under 10 active | FP counterscreen for fluorescent artifacts, IDE probe project; call rule not given here
* = called active by the depositor; ? = inconclusive; . = not tested or not shown; ! = a repeat was not active. Compounds with a hit are over-represented: about 1.5% of the library has one in this group of screens.

SMILES | MCL1-BIM inh | IDE cell inh | IDE act | MEX-5 binding | Bcl-xL primary | GLD-1 RNA inh | IDE cell inh cf | HEK293 tox | others
Cn1c(N/N=C/c2c[nH]c3ccccc23)nc2ccccc21 | 14 | 29* | -9 | 0 | 1 | 7 | 0 | 63*
COc1ccc(-c2nnc(Nc3nc4c(OC)cccc4s3)o2)cc1 | 20 | 24* | -15 | . | 20 | -2 | 19* | 8
CCCNC(=O)Cn1sc2nc(C)cc(C)c2c1=O | -3 | 40* | -48 | 3 | 4 | 11 | 14 | 42*
Cc1[nH]n(-c2ccccc2)c(=S)c1C=Nc1ccc([N+](=O)[O-])cc1 | -11 | 20* | -33 | . | -18 | 6 | 3 | 18
O=C(CSc1nnc(-c2cccc(Cl)c2)n1Cc1ccco1)c1ccc2ccccc2c1 | . | . | . | . | . | . | . | . | FP fluor counter=>55
Cc1cc(C)c2nc(/N=C(\N)NC(=O)c3ccccc3)nc(C)c2c1 | -1 | 17* | 5 | 0 | 16 | 0 | 4 | 10
CCCS(=O)(=O)c1ccc(COC(=O)Cc2ccc([N+](=O)[O-])cc2)cc1 | -4 | 0 | -8 | 3 | -3 | 6 | . | .
O=C1N/C(=N\S(=O)(=O)c2ccccc2)S/C1=C\c1cc([N+](=O)[O-])ccc1O | -22 | 50* | -41 | 2 | -6 | -6 | 70* | 13
Cc1ccc2c(c1)C1NC(=S)NC(C)(O2)C1C(=O)Nc1ccc(Cl)cc1 (stereo not given) | -17 | 17* | -12 | 1 | -23 | 3 | 9 | 13
CCOc1ccc(NC(=O)CSc2nc3c(c(=O)n2C)SC(C)C3)cc1 (stereo not given) | 6 | 16* | -35 | . | 8 | -1 | 11 | 17
CN(C)S(=O)(=O)N1CCN(CC(O)COc2ccc(-c3ccccc3)cc2)CC1 (stereo not given) | 13 | 18* | -18 | 2 | 4 | -1 | 6 | 16
COc1ccccc1NC(=O)Cn1cncc1-c1ccc([N+](=O)[O-])cc1 | 2 | 5 | -3 | -1 | -1 | 2 | . | .
COC(=O)c1ccc2c(c1)C(C)(C)C(/C=C/c1ccc(O)cc1)=[N+]2C | -54 | 16* | -25 | ? | -10 | 29 | 21* | 122*
c1ccc(Cn2ncc3c(NCc4ccco4)ncnc32)cc1 | 6 | 18* | -11 | -1 | 3 | 0 | 10 | 12
COC(=O)C1=C(C)NC(C)=C(C(=O)OC)C1c1cc2cc(C)ccc2[nH]c1=O | 6 | 3 | 0 | -4 | 6 | -3 | . | .
CS(=O)(=O)c1ccc(C(=O)NCC2(N3CCCCC3)CCCCC2)cc1 | -14 | 16* | 0 | -2 | -2 | 0 | 6 | 10
C=CCn1c(O)c(N=NC(=S)Nc2cccc(C)c2)c2ccccc21 | -1 | 24* | -4 | -3 | 1 | 7 | 2 | 82*
COC(=O)c1ccc(C2C(C#N)=C(N)Oc3cc(O)ccc32)cc1 (stereo not given) | -12 | 24* | 0 | -3 | -4 | -1 | 3 | 8
Cc1cc(NC(=O)CSc2nc(=O)n3cc(Cl)ccc3n2)no1 | 5 | -3 | 3 | -11 | 6 | 6 | . | .
CCc1c(C)nc(SCC(=O)Nc2ccc(Br)cc2)[nH]c1=O | 1 | 1 | 3 | -2 | 4 | -1 | . | .
CCOC(=O)C1=C(CSc2nc(-c3ccccc3)ccc2C#N)OC(N)=C(C#N)C1c1ccccc1 (stereo not given) | -45 | 6 | -1 | 4 | -23 | -28 | . | .
N#CC1=C(N)Oc2cc(O)ccc2C1c1cccnc1 (stereo not given) | 13 | 82* | -35 | -4 | 17 | -1 | 14 | 7
COc1cc(/C=N/NC(=O)CSc2cc(C)c(Br)cc2C)ccc1O | 6 | -2 | 5 | -2 | 6 | 0 | . | .
CN1C(C)(C)CC(NC(=O)c2ccco2)CC1(C)C | 1 | -2 | 4 | -1 | 4 | 3 | . | .
NC(=O)c1ccccc1OCC(=O)Nc1ccc(Cl)c(Cl)c1 | -2 | -2 | 3 | 2 | 1 | 12 | . | .
SMILES | MCL1-BIM inh | IDE cell inh | IDE act | MEX-5 binding | Bcl-xL primary | GLD-1 RNA inh | IDE cell inh cf | HEK293 tox | others
COc1cc2cccc(OC)c(=O)c2c(O)c1OC | 7 | 4 | -4 | 2 | 3 | -8 | . | .
COc1ccc(/C=C2\Oc3cc(OCC(=O)N4CCC[C@H]4C(=O)O)ccc3C2=O)c(OC)c1 | -29 | 4 | -5 | 2 | -21 | -32 | . | .
CCCCOc1ncnc2c1[nH]c1ccc(F)cc12 | 0 | 30* | -31 | 1 | 3 | 8 | 12 | 70*
COc1ccc(S(=O)(=O)NCc2ccc3c(c2)cc(C)n3C)cc1 | 13 | 0 | 2 | -1 | 13 | 11 | . | .
O=C1NC2(CCSC2)C(=O)N1CC(=O)N(Cc1ccccc1)C1CCS(=O)(=O)C1 (stereo not given) | -10 | 3 | 4 | -3 | -12 | 4 | . | .
COC(=O)[C@@H](NC(=O)NC1CCN(Cc2ccccc2)CC1)C(C)C | 0 | 4 | 5 | -5 | 0 | 2 | . | .
O=C(Nc1cccc(C(F)(F)F)c1)c1csc(-c2ccccc2)n1 | . | . | . | . | . | . | . | . | FP fluor counter=>55
COc1ccc(S(=O)(=O)N2CCOCC2)cc1C(=O)N(C)CCOc1ccc(Cl)cc1 | 0 | -3 | 2 | . | 3 | 2 | . | .
O=C(CN1CCCCCC1)Nc1ccccc1OC(F)F | -3 | 1 | 4 | -1 | 1 | -1 | . | .
O=C(NCC1CCCO1)c1ccc(COc2ccc(Br)cc2)cc1 (stereo not given) | 11 | 22* | -13 | 3 | 6 | 11 | 5 | 24*
CN1CCN(C(=O)CCN2C(=O)/C(=C/c3cccc(Br)c3)SC2=S)CC1 | 6 | 19* | 0 | 0 | 6 | 7 | 2 | 56*
COc1ccc2c(c1)CC/C(=C/c1ccco1)C2=O | 16 | 19* | -4 | -1 | 14 | -14 | 2 | 15
COc1ccc(-n2sc3ccc(F)cc3c2=O)cc1 | 23 | 58* | -23 | . | -6 | 4 | 35* | 81*
O=C(CCC(=O)OCC(F)(F)C(F)F)Nc1ccccc1F | -6 | -3 | 0 | 1 | 4 | 8 | . | .
O=C(c1cccn2c(=O)c3cc(Cl)ccc3nc12)N1CCN(Cc2ccc3c(c2)OCO3)CC1 | -11 | 31* | -39 | 1 | -2 | -10 | 16 | 14
Cn1c(/C=C/c2cccc(Br)c2)nc2ccccc2c1=O | 4 | 19* | -10 | 0 | 1 | -2 | 6 | 19
Cn1cnnc1SCC(=O)N1N=C2/C(=C/c3ccco3)CCCC2C1c1ccco1 (stereo not given) | 8 | 17* | -24 | -1 | 4 | 0 | 9 | 13
